# In the library only some 3.5% were active in any assay of this set; here they are far more common.
# PG9 Ab binder – PG9 antibody binding by small molecule; TR-FRET gp120-PG9 antibody binding; inhibition, % at 6.7 µM; 360,000 tested, 0.43% active; in the data active = inhibition above about 8.5%
# UHRF1 binding – blocks human UHRF1 binding to methylated DNA; Q96T88; UHRF1 binding to methylated oligo, TR-FRET; inhibition, % at 4.4 µM; 370,000 tested, 0.75% active; AID 687016;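 also: UHRF1 SRA domain binding a hemimethylated CpG hairpin DNA probe; 0% = median of test compound wells and 100% = reference inhibitor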
# Target sequence (Q96T88 whole entry, looked up, the tested form may be a part): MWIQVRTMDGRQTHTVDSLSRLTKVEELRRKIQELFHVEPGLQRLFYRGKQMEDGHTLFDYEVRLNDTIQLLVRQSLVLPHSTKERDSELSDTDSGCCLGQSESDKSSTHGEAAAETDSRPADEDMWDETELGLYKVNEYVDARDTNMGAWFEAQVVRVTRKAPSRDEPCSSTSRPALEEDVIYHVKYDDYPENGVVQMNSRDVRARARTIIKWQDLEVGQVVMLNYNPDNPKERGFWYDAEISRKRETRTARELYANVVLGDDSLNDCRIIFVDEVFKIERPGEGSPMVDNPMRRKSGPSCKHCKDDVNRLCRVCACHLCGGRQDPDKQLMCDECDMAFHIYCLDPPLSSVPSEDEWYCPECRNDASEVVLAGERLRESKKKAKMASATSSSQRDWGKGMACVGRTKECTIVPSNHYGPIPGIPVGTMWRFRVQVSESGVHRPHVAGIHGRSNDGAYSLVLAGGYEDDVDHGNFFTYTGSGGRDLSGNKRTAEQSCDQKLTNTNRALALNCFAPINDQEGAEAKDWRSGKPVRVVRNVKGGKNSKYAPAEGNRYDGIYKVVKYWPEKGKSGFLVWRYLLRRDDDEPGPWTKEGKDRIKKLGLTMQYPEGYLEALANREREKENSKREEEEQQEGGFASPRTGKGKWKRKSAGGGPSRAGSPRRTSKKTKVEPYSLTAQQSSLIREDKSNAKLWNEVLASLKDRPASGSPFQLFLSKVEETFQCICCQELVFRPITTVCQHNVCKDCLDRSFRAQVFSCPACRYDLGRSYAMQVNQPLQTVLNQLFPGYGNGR
# DNMT1 inh – blocks human DNA methyltransferase DNMT1 | DNMT1 molecular beacon, Hinp1I cleavage, fluorescence | AID 588458 | 360,000 tested, 0.83% active | P26358 | inhibition (reported as % activation of signal), % at 10 µM; in the data active = inhibition above about 50%
# rCAG RNA binder – binds r(CAG) RNA repeats. inhibition, % at 3 µM. AID 651821. 370,000 tested, 1.3% active. r(CAG) RNA repeat, TO-PRO-1 dye displacement fluorescence;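 active = inhibition above the plate cutoff, the mean of all test compounds on that plate plus 3 SD, cut at about 35% in these data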;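 also: 0% = DMSO alone and 100% = 100 µM mitoxantrone as full dye displacement; higher means more dye released from RNA so lower well fluorescence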
# MBD2 DNA inh – blocks human MBD2 binding to methylated DNA; Q9UBB5; TR-FRET, MBD2 binding to methylated oligonucleotide; inhibition, % at 4.4 µM; 370,000 tested, 0.31% active; AID 686964; in the data active = inhibition above about 13%
# LEDGF integ inh – blocks HIV-1 LEDGF/p75-dependent DNA integration; 370,000 tested, 0.64% active; TR-FRET IN-LEDGF/p75 DNA integration, Eu/Cy5; inhibition, % at 3.7 µM;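 active = inhibition above the screen-wide mean plus 3 SD, cut at about 13% in these data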;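 also: signal is the Cy5 over europium emission ratio at 671 and 618 nm; 0% = plate median of compound wells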
# Beacon interf DR – counter-screen for DNMT1 inhibitors: spectral interference, dose response. shares compounds with DNMT1 inh. molecular beacon fluorescence. IC50, µM. 200 tested, under 10 active. AID 602382; call rule not given here
# DNMT1 inh conf – confirmation of human DNMT1 inhibitors. shares compounds with DNMT1 inh. DNMT1 molecular beacon HinP1I cleavage, fluorescence. inhibition, % at 10 µM. 2,300 tested, 8% active;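 active = average inhibition of at least 30% in the single-concentration confirmation test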
# DNMT1 interf – shows spectral interference in the DNMT1 beacon assay; shares compounds with DNMT1 inh; DNMT1 molecular beacon spectral interference counterscreen, fluorescence 485/520; activation (fluorescence interference), % at 10 µM; 2,300 tested, 1% active; AID 602387;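 active = activation of at least 30% at 10 µM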;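 also: DNMT1 catalytic domain with a HinP1I cleavage step and a FAM/dabcyl DNA beacon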
# rCAG bind conf – r(CAG) RNA repeat binding, confirmation; TO-PRO-1 dye displacement fluorescence; AID 652065; 4,300 tested, 70% active; inhibition, % at 3 µM; shares compounds with rCAG RNA binder;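 active = inhibition above a per-plate cutoff, the mean inhibition of sample wells plus 3 SD, cut at about 35% in these data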;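 also: loss of TO-PRO-1 fluorescence as compound displaces dye from 1x1 AA loop RNA; 0% = DMSO only wells and 100% = 100 µM mitoxantrone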
# dCAG dye counter – DNA CAG dye complex inhibition counter-screen; AID 652068; shares compounds with rCAG RNA binder; 4,300 tested, 94% active; inhibition, % at 3 µM; d(CAG) DNA oligo TO-PRO-1 dye displacement, fluorescence;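 active = inhibition above its plate's cutoff, the mean test-well inhibition plus 3 SD, cut at about 4.8% in these data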;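 also: 0% = DNA dye mix with DMSO and 100% = 100 µM mitoxantrone; hits displace the dye from DNA and so lower well fluorescence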
# UHRF1 DNA bind – UHRF1 methyl-oligo binding inhibition as MBD2 counter-screen; shares compounds with MBD2 DNA inh; UHRF1 binding to methylated oligonucleotide, TR-FRET; inhibition, % at 4.4 µM; 1,000 tested, 25% active;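 also: UHRF1 SRA domain binding a labeled hemimethylated CpG hairpin DNA; 0% = vehicle only and 100% = reference inhibitor with vehicle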
# MBD2 confirm – MBD2-DBD methyl-DNA binding inhibition, TR-FRET confirmation; shares compounds with MBD2 DNA inh; TR-FRET MBD2-DBD binding to methylated oligonucleotide; inhibition, % at 4.4 µM; 1,000 tested, 26% active; in the data active = inhibition above about 14%
# IN multimer up – activates HIV-1 integrase multimerization in LEDGF counter-screen; shares compounds with LEDGF integ inh; TR-FRET HIV-1 integrase multimerization, biochemical; activation, % at 7.7 µM; 2,000 tested, 17% active; AID 1053131; in the data active = activation above about 8.9%
# TRFRET interf – optically interferes with TR-FRET readout in LEDGF counter-screen; shares compounds with LEDGF integ inh; TR-FRET optical interference counterscreen, HIV-1 IN multimerization; inhibition, % at 7.7 µM; 2,000 tested, under 10 active; AID 1053135;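 active = inhibition above the mean over all tested compounds plus 3 SD, which no compound reached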;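 also: 0% = integrase with antibodies and DMSO and 100% = antibodies without integrase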
# LEDGF integ conf – LEDGF/p75-dependent HIV-1 integration inhibition, confirmation. shares compounds with LEDGF integ inh. inhibition, % at 3.7 µM. AID 1053136. 2,000 tested, 36% active. TR-FRET LEDGF/p75-dependent HIV-1 integration, biochemical; in the data active = inhibition above about 14%
# Active calls of the source: *; / = not tested or not shown. Rule as the data show it, unless noted: active = inhibition above about 21%; inactive = the rest.
SMILES,PG9 Ab binder,UHRF1 binding,DNMT1 inh,rCAG RNA binder,MBD2 DNA inh,LEDGF integ inh,DNMT1 inh conf,DNMT1 interf,rCAG bind conf,dCAG dye counter,IN multimer up,TRFRET interf,LEDGF integ conf,others
Cc1cc(/C=C2\C(=O)NC(=O)N(Cc3ccco3)C2=O)c(C)n1-c1ccc(O)cc1,0,36*,73*,30,12,53*,6,2,/,/,4,-13,21*,
O=[P+](Cc1ccccc1)Cc1ccccc1,2,3,3,4,4,5,/,/,/,/,/,/,/,
Cn1cccc1/C=C1\C(=O)NC(=O)N(Cc2ccco2)C1=O,-1,63*,104*,40*,20*,65*,20,2,9,3,/,/,/,UHRF1 DNA bind=30*;MBD2 confirm=14*
Cc1cc(/C=C2\C(=O)NC(=O)N(Cc3ccccc3)C2=O)c(C)n1-c1ccc(Cl)c(C(=O)O)c1,0,92*,103*,43*,37*,43*,72*,-1,65*,24*,5,-25,44*,Beacon interf DR=>99;UHRF1 DNA bind=72*;MBD2 confirm=29*
O=C1NC(=O)N(c2ccccc2)C(=O)/C1=C/C=C/c1ccco1,-3,6,65*,12,7,28*,7,3,/,/,0,-2,19*,
CCc1ccc(N2C(=O)NC(=O)/C(=C\c3cc(C)n(-c4cc(C(=O)O)cc(C(=O)O)c4)c3C)C2=O)cc1,-2,14,73*,22,-2,29*,4,3,/,/,6,-20,21*,
Cc1cc(/C=C2\C(=O)NC(=O)N(Cc3ccco3)C2=O)c(C)n1-c1ccc(C(=O)O)cc1,0,52*,86*,18,7,48*,8,-1,/,/,3,-11,10,
CN(C)c1ccc(/C=C2\C(=O)NC(=O)N(Cc3ccc(F)cc3)C2=O)cc1,0,-4,-7,11,-5,-6,/,/,/,/,/,/,/,
OC(c1cccc(Cl)c1)(c1cccc(Cl)c1)C1CN2CCC1CC2 (stereo unspecified),0,1,1,8,4,-4,/,/,/,/,/,/,/,
Cc1ccc(/C=C2\C(=O)NC(=S)N(c3cccc(F)c3)C2=O)o1,-2,3,72*,45*,6,4,23,2,49*,20*,/,/,/,
Cc1ccc(N2C(=O)NC(=O)/C(=C\c3cc(C)n(-c4ccc(C(=O)O)cc4)c3C)C2=O)cc1,-3,-2,13,12,0,2,/,/,/,/,/,/,/,
CN1CCN(/N=C/c2c(O)n(Cc3ccc(F)cc3)c(=O)[nH]c2=O)CC1,0,-3,0,-4,3,1,/,/,/,/,/,/,/,

# Compound activity as filed in PubChem.
